# Bioassay records as filed in PubChem.
# NPC1 promoter act = NPC1 promoter activation; Huh7 NPC1 promoter luciferase reporter, 24 h; Potency, µM (doses to about 9.22 µM), for inactives: top-dose activation, hits mostly activators; 2.4% of 320,000 active; further: % of control where 0% means no effect; nearly all actives have a fitted effect of over 60% in size
#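 Cells: Huh7 expressing luciferase under the NPC1 promoter, 1500/well. Seeded 2 h, compound added, incubated 24 h at 37 °C. Luciferase reagent, 10 min ambient, then luminescence.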
# SMN2 splice enh = enhancers of SMN2 splice variant expression. HEK293 SMN2-luciferase splicing reporter, luminescence, 30-36 h. Potency, µM (highest dose often 46.1 µM), without a hit: at the highest dose activity change, positive = activation, actives largely listed as activators. 2.8% of 210,000 active; further: % of control where 0% means no effect; nearly all actives have a fitted effect of over 55% in size
#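 HEK293 cells carry an SMN2 minigene-luciferase reporter in which exon 7 inclusion puts luciferase in frame. Cells were seeded at 2000 cells/well, attached for 10-12 hours, then exposed to compounds for 30-36 hours at 37C before ONE-Glo luminescence.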
# ELG1 genotoxic = induces genotoxicity in HEK293T cells with luciferase-tagged ELG1. HEK293T ELG1-luciferase reporter, luminescence, 16 h. Potency, µM (titrated, usually from 46 µM), without a hit: at the top dose activity change, positive = activation, hits mostly activators. 1.3% of 330,000 active. AID 504466; further: % of control where 0% means no effect; nearly all actives have a fitted effect of over 60% in size
#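 HEK293T cells expressing luciferase-tagged ELG1 were treated with compound or DMSO for 16 hr at 37°C. Luciferase activity was then read after 30 min with ONE-Glo at room temperature; rising signal flags genetic stress.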
# Rab9 promoter act = activates the Rab9 promoter. AID 485297. Potency, µM (highest dose often 9.22 µM), inactives show top-dose activation, negative = inhibition, most hits filed as activators. 2.8% of 320,000 active. Huh7 Rab9 promoter-luciferase reporter, luminescence, 24 h; further: % of control where 0% means no effect; nearly all actives have a fitted effect of over 60% in size
#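 Luminescence read-out: Huh7 cells stably expressing Rab9-luciferase, treated 24 h with compound at 37 °C, then lysed with luciferase reagent for 10 min at ambient before reading.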
# FLuc modulator = inhibits or activates purified firefly luciferase, miR-21 counter-screen; P08659; purified FLuc, Km substrates, luminescence inhibition; Potency, µM (top dose mostly 57.5 µM), for the others: at the top dose activity change, negative = inhibition, hits mostly inhibitors; 6.9% of 360,000 active;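 further: plate controls were vehicle for no effect and reference inhibitor for full effect; nearly all actives have a fitted effect of over 55% in size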
# Target sequence (P08659 whole entry, looked up): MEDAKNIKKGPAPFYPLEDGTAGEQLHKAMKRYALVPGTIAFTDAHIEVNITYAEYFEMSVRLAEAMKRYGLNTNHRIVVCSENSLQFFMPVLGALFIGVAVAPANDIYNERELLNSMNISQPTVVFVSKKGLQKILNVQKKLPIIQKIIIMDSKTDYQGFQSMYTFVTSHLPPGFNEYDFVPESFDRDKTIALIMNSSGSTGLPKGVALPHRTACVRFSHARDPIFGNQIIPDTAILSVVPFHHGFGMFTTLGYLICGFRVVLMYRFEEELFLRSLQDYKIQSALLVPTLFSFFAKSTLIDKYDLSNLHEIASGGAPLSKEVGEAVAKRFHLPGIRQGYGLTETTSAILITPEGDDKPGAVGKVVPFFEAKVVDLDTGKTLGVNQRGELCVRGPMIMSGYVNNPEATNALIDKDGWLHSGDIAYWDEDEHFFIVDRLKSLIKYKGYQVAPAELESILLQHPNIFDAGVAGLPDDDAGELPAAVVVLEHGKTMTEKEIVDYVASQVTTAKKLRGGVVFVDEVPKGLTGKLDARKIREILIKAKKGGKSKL
#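 Purified P. pyralis luciferase (10nM final) with 10uM D-luciferin and 10uM ATP (Km levels) in 50mM Tris acetate pH 7.5, 10mM Mg acetate, 0.01% Tween-20, 0.05% BSA; qHTS 6-point titration, ~60 µM downward; luminescence read.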
# KinaseGlo FLuc = counter-screen: inhibitors of Kinase-Glo firefly luciferase; Kinase-Glo luciferase, ATP luminescence, 8 min; Potency, µM (top dose mostly 38.3 µM), for the others: at the top dose activity change, negative = inhibition, most hits filed as inhibitors; 0.28% of 200,000 active; further: on the % scale 0 is the no-effect control and ±100 the full control effect; nearly all actives have a fitted effect of over 60% in size
#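 Recombinant Kinase-Glo luciferase, 10 uM ATP (linear range), luciferin; imidazole pH 7.2 / KCl / MgCl2 / Tween / BSA buffer; 8 min RT; luminescence.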
# The depositor's hits bear a star; ? = inconclusive; nt = not tested or not shown; [ ] = remark or other dose. Most compounds without a hit are left out; they make up all but 7.5% or so of the library. The call rests on the fitted dose curve; in most records, active means well fitted curve in the direction sought with a large enough effect; inconclusive means small, poorly fitted or top-dose-only effect, or another doubt; inactive means no such curve, though single readings can be large; an effect the other way counts as inactive or inconclusive. Potency means the concentration at half of the fitted maximal effect.
SMILES,NPC1 promoter act,SMN2 splice enh,ELG1 genotoxic,Rab9 promoter act,FLuc modulator,KinaseGlo FLuc
COc1ccccc1C(=O)Nc1nc(N)n(-c2ccccc2)n1,1.9%,-10.3%,1.5%,15.5%,12µM*,-3.1%
CC(=O)Nc1ccc(NC(=O)c2cc(-n3cnnc3)ccc2Cl)cc1,-7.0%,-5.7%,-2.3%,0.0%,0.0%,-0.2%
Nc1ccccc1-c1nnc(-c2ccc(-c3ccccc3)cc2)o1,3.98µM*,?,2.59µM*,3.16µM*,3.01µM*,-20.6%
CC(=O)N1N=C(c2cccc(NS(C)(=O)=O)c2)CC1c1ccc2c(c1)OCO2 (configuration not stated),17.9%,nt,-0.3%,14.5%,?,nt
COc1cccc(COc2ccc3c(C)cc(=O)oc3c2)c1,2.24µM*,nt,7.3µM*,2.82µM*,3.01µM*,nt
CN(Cc1nc(-c2ccccc2)no1)C1CCOCC1,2.51µM*,nt,?,?,16.9µM*,nt
O=C(N/N=C\c1ccc2c(c1)OCO2)c1cncc(Br)c1,12.0%,nt,-13.6%,15.0%,?,nt
CC(CCc1ccccc1)NC(=O)C(=O)Nc1ccccc1 (configuration not stated),3.16µM*,14.1µM*,?,2.82µM*,?,-5.8%
CCc1c(C)nc2cc(-c3cccc(Br)c3)[nH]n2c1=O,?,nt,10.9%,?,12µM*,nt
CC(=O)Nc1ccc2c(c1)OCCOCCOc1cc(NC(C)=O)ccc1OCCOCCOCCO2,7.4%,4.3%,0.3%,1.3%,0.2%,-2.1%
COc1ccccc1-c1cc(C(=O)NCc2ccc(F)cc2)no1,-0.8%,-10.2%,-1.2%,0.0%,?,1.6%
COc1cc(C2SC[C@H]3C(=O)N(c4ccccc4)C(=O)N23)cc(OC)c1OC (some centres not stated),nt,-5.2%,nt,nt,-3.1%,nt
O=C(CSc1nc(-c2ccccc2Cl)ns1)NCc1ccco1,1.6%,-6.6%,0.1%,0.2%,?,-3.8%
Cc1ccccc1OCC(=O)OCC(=O)Nc1ccc2c(c1)OCCO2,-1.2%,nt,0.6%,-0.5%,nt,nt
Cc1ccc(-n2ncc3c(NCc4ccco4)ncnc32)cc1C,2.82µM*,15.8µM*,?,3.55µM*,13.5µM*,-2.6%
COc1ccc(OC)c(N=C(C)C2=C(O)COC2=O)c1,-22.9%,11.2µM*,8.3%,-7.8%,4.1%,-0.1%
CCn1nc(C)c(Br)c1-c1nc(-c2ccc(C)cc2)no1,-5.1%,nt,0.3%,-2.7%,15.1µM*,nt
Cc1ccccc1CNC(=O)C1CCN(S(=O)(=O)Cc2ccccc2)CC1,nt,nt,nt,nt,1.4%,nt
Cc1cccc(-n2ncc3c(NNC(=O)c4ccco4)ncnc32)c1,1.8%,nt,5.8%,11.3%,?,nt
COc1ccc(S(=O)(=O)N(CC(=O)Nc2cc(Cl)ccc2C)Cc2ccccc2)cc1OC,nt,-54.8%,nt,nt,5.5%,nt
O=C1NC(=O)/C(=C\c2ccc(Oc3cnccn3)cc2)S1,?,?,?,2.82µM*,13.5µM*,0.4%
CN(C)C(=O)c1cc(C(=O)c2ccc(C(F)(F)F)cc2)c[nH]1,?,nt,?,?,13.5µM*,nt
Cc1cc(C(=O)COc2ccccc2Cl)c(C)n1-c1ccc2c(c1)OCO2,19.2%,?,?,25.2%,21.3µM*,-1.8%
CN[C@H]1[C@@H](O[C@@H]2[C@H](O[C@@H]3[C@@H](O)[C@@H](O)[C@@H](N=C(N)N)[C@@H](O)[C@@H]3N=C(N)N)O[C@H](C)[C@@]2(O)C=O)O[C@@H](CO)[C@@H](O)[C@H]1O,nt,-0.6%[20.6 µM],nt,nt,nt,-3.1%[17.1 µM]
CN1Cc2c(C(=O)OC(C)(C)C)ncn2-c2ccsc2C1=O,nt,nt,nt,nt,nt,1.8%
SMILES,NPC1 promoter act,SMN2 splice enh,ELG1 genotoxic,Rab9 promoter act,FLuc modulator,KinaseGlo FLuc
N#Cc1nc(-c2ccc(Cl)cc2)oc1NCC1CCCO1 (configuration not stated),10.2%,?,?,?,21.3µM*,2.7%
Clc1ccc(-c2csc(N/N=C/c3ccco3)n2)cc1,?,nt,3.3%,?,13.5µM*,nt
O=C1c2ccccc2S(=O)(=O)N1CC1CC(c2ccccc2Cl)=NO1 (configuration not stated),3.16µM*,3.98µM*,11.6µM*,3.16µM*,2.69µM*,4.0%
CC(=O)c1c(C)[nH]c(C(=O)OCCOc2ccccc2)c1C,0.316µM*,-56.4%,?,0.316µM*,0.536µM*,4.4%
COc1ccc(Cl)cc1N(C)C(=O)Cn1cnc2sc(C)c(S(=O)(=O)N3CCN(c4ncccn4)CC3)c2c1=O,nt,2.7%,nt,nt,-16.1%,nt
O=C(c1cccc(COc2cccc3ccccc23)c1)N1CCCC1,?,22.4µM*,14.7%,2.51µM*,16.9µM*,4.1%
CC(C)c1nc2ccc(NC(=O)C3CCCCC3)cc2[nH]1,0.2%,13.4%,1.2%,-6.8%,?,-1.0%
COc1ccc(SCCN2CC[C@@H](C)CCC2=O)cc1,15.2%,nt,6.9%,17.9%,?,nt
C=CCn1c(C)cc(-c2csc(NCC)n2)c1C,23.3%,nt,-7.7%,-3.7%,15.1µM*,-10.2%
CC(C)C(=O)N1CCN(c2ccc(NC(=O)c3ccc4c(c3)OCCO4)cc2Cl)CC1,6.5%,-40.9%,-34.4%,-1.8%,4.26µM*,-3.0%
c1ccc(-c2nnc(-c3ccncc3)o2)cc1,?,17.9%,11.5%,3.16µM*,?,-14.6%
CCc1ccc(OC(=O)CSc2nnc(-c3ccc4c(c3)OCO4)o2)cc1,nt,nt,nt,nt,-0.7%,nt
CCOC(=O)C1CCN(c2ncnc3c2cnn3-c2ccc(Cl)cc2)CC1,1.0%,-45.6%,0.4%,-2.1%,?,0.1%
Nc1nonc1C(=O)N/N=C/c1ccc(Br)o1,-2.3%,nt,0.1%,-1.6%,19µM*,nt
CN(C(=O)Nc1cnc2ccccc2c1)c1ccccc1,?,?,?,2.82µM*,?,1.6%
COc1ccc(CCNC(=O)c2cc(-c3ccccc3)on2)cc1OC,1.1%,-10.8%,5.1%,13.0%,-0.4%,4.4%
CCOC(=O)CSc1nc(-c2ccccc2)ns1,-2.6%,8.7%,1.2%,2.1%,15.1µM*,0.3%
COc1ccccc1NC(=O)/C=C\c1ccco1,?,nt,15.2%,?,23.9µM*,nt
CCC(=O)Nc1cc(OC)c(NC(=O)c2ccccc2)cc1OC,-0.7%,?,-6.3%,-1.4%,-3.1%,-0.5%
COc1ccc(S(=O)(=O)n2ccc(-c3ccc(OCCN(C)c4ccccn4)cc3)n2)cc1,-12.6%,-35.6%,-9.7%,-14.6%,0.8%,-2.5%
O=C(NCC1COc2ccccc2O1)c1ccco1 (configuration not stated),2.9%,nt,5.6%,10.1%,-2.3%,-0.5%
